AmpC no deterg – qHTS Inhibitors of AmpC Beta-Lactamase (assay without detergent) | AID 485341, 2010 | Potency, µM (doses to about 57.1 µM), without a hit: at the highest dose activity change, negative = inhibition, most hits filed as inhibitors | hit rate 0.52% among 330,000 | AmpC nitrocefin hydrolysis, absorbance 480 nm, 0.0001% Triton | P00811;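 further: plate controls were no compound for no effect and no enzyme for full effect; nearly all actives have a fitted effect of over 20% in size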
Target sequence (P00811 whole entry, looked up): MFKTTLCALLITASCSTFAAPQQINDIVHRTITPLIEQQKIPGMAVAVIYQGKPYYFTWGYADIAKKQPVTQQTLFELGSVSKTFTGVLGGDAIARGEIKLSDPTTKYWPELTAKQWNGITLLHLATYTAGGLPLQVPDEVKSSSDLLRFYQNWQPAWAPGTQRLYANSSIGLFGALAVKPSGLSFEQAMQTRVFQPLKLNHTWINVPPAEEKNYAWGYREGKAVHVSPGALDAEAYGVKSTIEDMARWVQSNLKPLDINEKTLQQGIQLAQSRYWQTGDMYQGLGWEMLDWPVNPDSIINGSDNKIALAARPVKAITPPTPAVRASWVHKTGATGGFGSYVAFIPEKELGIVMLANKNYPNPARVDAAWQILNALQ
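20 mM phosphate pH 7.0 + 0.01% (detergent screen) or 0.0001% Triton X-100; 5.3 nM AmpC reagent; cpd preinc 15 min RT; nitrocefin (800 uM stock) to start; A480 q20 s × 4 min; Activity was normalised to no-enzyme and no-compound control wells.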
Sm TGR block – qHTS Assay for the Inhibitors of Schistosoma Mansoni Peroxiredoxins. Schistosoma mansoni thioredoxin glutathione reductase (TGR), Q962Y6. AID 485364, 2010. hit rate 3% among 360,000. Potency, µM (titrated, usually from 114 µM), without a hit: at the highest dose activity change, negative = inhibition, hits mostly inhibitors. purified TGR, DTNB reduction, TNB absorbance 405 nm; further: nearly all actives have a fitted effect of over 60% in size
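TGR 20 nM + NADPH 100 uM (dispensed conc.), cpd preinc 15 min RT; start with NADPH (500 uM addition) then DTNB (15 mM addition). Kinetic TNB absorbance, 405 nm filter. Four-parameter Hill fit across titration.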
AmpC detergent – qHTS Inhibitors of AmpC Beta-Lactamase (assay with detergent). AmpC hydrolysis of nitrocefin, absorbance 480 nm, 0.01% Triton. P00811. Potency, µM (series often up to 114 µM), for inactives: at the top dose activity change, negative = inhibition, usual class: inhibitors. AID 485294, 2010. hit rate 0.041% among 370,000;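 further: 0% = no-compound wells and -100% = no-enzyme wells; nearly all actives have a fitted effect of over 25% in size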
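AmpC (5.3 nM in the dispensed reagent) in 20 mM phosphate pH 7.0 with 0.01% (detergent screen) or 0.0001% Triton X-100 was preincubated with compounds for 15 min at room temperature. Nitrocefin was then added from an 800 uM solution, and hydrolysis was followed at 480 nm.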
* hit, by the source's call; ? = inconclusive; . = no result given. A selection: hits, their analogues and other compounds. The true share with any hit is near 3.3%. The call rests on the fitted dose curve; in most records, active means well fitted curve in the direction sought with a large enough effect; inconclusive means small, poorly fitted or top-dose-only effect, or another doubt; inactive means no such curve, though single readings can be large; an effect the other way counts as inactive or inconclusive. Unless noted, on the % scale 0 is the no-effect control and ±100 the full control effect; potency means the concentration at half of the fitted maximal effect.

SMILES	AmpC no deterg	Sm TGR block	AmpC detergent
COc1cc([N+](=O)[O-])ccc1NC(=O)Nc1ccc(C(=O)N2CCCC2)cc1	-18%	?	2%
CCCCCn1c(C(Cc2ccccc2)NC(=O)COC)nc2ccccc21 (configuration not stated)	1.3µM*	7%	?
CC(=O)c1sc(NS(=O)(=O)c2ccc(C)cc2)nc1C	-12%	-1%	-11%
COc1cccc(-c2ccc3ncnc(NCc4cccnc4)c3c2)c1	1%	-4%	-11%
O=C1CCCC2=C1Sc1ccccc1N2	-21%	-15%	-3%
CC1CCN(C(=O)/C(=C\c2ccco2)NC(=O)c2ccccc2)CC1	-8%	-35%	3%
CC(C)C(=O)Nc1ccccc1C(=O)OCc1cc(=O)n2nc(C3CC3)sc2n1	.	6%	13%
Cc1cccc(NC(=S)NC(=O)c2ccco2)c1C	-18%	?	9%
O=C(O)c1ccccc1-c1ccccc1C(=O)NCc1ccco1	-22%	50µM*	1%
CCC(C)NC(=O)CSc1nc2cc3c(cc2c(=O)n1CCCC(=O)NCCc1ccc(OC)c(OC)c1)OCO3 (configuration not stated)	.	1%	-7%
O=C(NCc1ccco1)/C(=C/c1cccc(C(F)(F)F)c1)c1nc2ccccc2[nH]1	-44%	0%	?
Cc1cccn2c(CN(C)CCC3CCCCO3)c(C(=O)N3CCCCC3)nc12 (configuration not stated)	29%	-5%	10%
O=C(O)CCc1ccc(-c2ccc(Cl)cc2)n1-c1cccc(C(F)(F)F)c1	.	25µM*	-1%
COc1ccc(C)cc1NCc1cc(=O)oc2cc(-c3ccccc3)c(O)cc12	3.5µM*	-14%	-5%
O=C1NC(c2ccccc2)(C(F)(F)F)SC2=CCCCCN12 (configuration not stated)	-30%	25µM*	?
C#CCOCCOCCOCCNc1nc(N2CCN(C(=O)CCCCCCCCCCNC(=O)[C@H](CCCCN)n3cc(CCO)nn3)CC2)nc(N2CCN(C(=O)CCCCCCCCCCNC(=O)[C@H](CCCCN)n3cc(CCO)nn3)CC2)n1	185%	35µM*	-10%
Cc1ccc(N2CCN(C(=O)c3cc(-c4ccc(F)cc4)[nH]c3C)CC2C)cc1 (configuration not stated)	116%	-12%	-9%
O=C(CNC(=O)c1sc2ccccc2c1Cl)NCc1ccc(F)cc1	-14%	-6%	-1%
COc1cc(C(=O)NCC(c2ccc(N(C)C)cc2)N2CCc3ccccc32)cc(OC)c1OC (configuration not stated)	.	-17%	-2%
COc1cccc(C2=NO[C@@H]3C(=O)N(Cc4ccccc4)C(=O)[C@H]23)c1OC	-25%	50µM*	-7%
CCCc1cc(=O)oc2cc(OCC(=O)NCc3cccs3)ccc12	-37%	-4%	-7%
C/C(CC(=O)NC12CC3CC(CC(C3)C1)C2)=N\NC(=O)Cc1cccs1	-2%	-1%	-14%
CCOc1cc(CN2CCN(c3cccc(C(F)(F)F)c3)CC2)ccc1OC	82%	0%	?
CCOc1ccc(N(CC(=O)NCCSCc2ccco2)S(=O)(=O)c2ccc(F)cc2)cc1	-3%	4%	7%
O=C(C1=C(O)C(=O)N(CCN2CCOCC2)C1c1cccc(F)c1)c1cc2ccccc2o1 (configuration not stated)	-8%	45µM*	-1%
SMILES	AmpC no deterg	Sm TGR block	AmpC detergent
Cc1[nH]n(-c2ncc(-c3ccccc3)s2)c(=O)c1C(c1ccc(Cl)cc1)C(C#N)C#N (configuration not stated)	32µM*	?	-12%
CC(C)(C)C1CCC(=NNC(=O)c2ccco2)CC1 (configuration not stated)	-33%	-4%	-2%
O=C(CSc1ncnc2sc3c(c12)CCCC3)c1ccco1	-19%	-24%	-13%
Cc1ccccc1NC(=S)NC(=O)C1CCCCC1	-31%	14µM*	3%
COc1ccc(NC(=O)Cn2c(CCC(=O)O)ccc2-c2ccccc2)cc1	-15%	-19%	3%
CCc1ccc(NC(=O)CSc2nc3c(c(=O)[nH]2)CN(Cc2ccc4c(c2)OCO4)CC3)cc1	.	0%	1%
COc1cccc(C(=O)Nc2c(C)nn(-c3ccccc3)c2C)c1	-3%	.	-3%
O=C(/C=C/c1ccccc1)Nc1cc(NC(=O)/C=C/c2ccccc2)cc(C(=O)O)c1	-23%	40µM*	?
O=C(O)c1ccc(NC2=C(Cl)C(=O)c3ccccc3C2=O)cc1	-15%	?	-1%
CC(CC(=O)NCc1ccc(Cl)cc1)S(=O)(=O)c1ccc2c(c1)NC(=O)CO2 (configuration not stated)	-9%	-9%	-2%
O=C1C(Cl)=C(NCCc2ccccc2)C(=O)N1CCc1ccccc1	-15%	-3%	3%
CC1(c2nnc(Cc3ccccc3)o2)CC(c2ccccc2[N+](=O)[O-])=NO1 (configuration not stated)	-20%	3.2µM*	?
Cc1ccc(NC(=O)c2noc3c2CCc2ccccc2-3)cc1	-26%	4%	2%
CCN(CC)C(=O)CC(c1ccccc1)c1ccco1 (configuration not stated)	21%	?	-9%
CCOC(=O)NC1(NC2CCCCC2)Oc2ccccc2O1	-17%	16µM*	-11%
CCC1CCCCN1S(=O)(=O)c1ccc(NC(=O)C2CCCO2)cc1 (configuration not stated)	50%	-13%	0%
COC(=O)C1CCN(C(=O)COC(=O)C2CCN(S(=O)(=O)c3c(Cl)cccc3Cl)CC2)CC1	118%	-7%	-15%
Cc1ccc(-c2sc(-c3cccnc3)nc2CC(=O)O)cc1	-28%	40µM*	3%
O=C(Cc1ccc(Cl)cc1)Nc1ccc(C(=O)N2CCOCC2)cc1	28%	.	0%
CSc1ncccc1C(=O)OCC(=O)NC(C)CCc1ccccc1 (configuration not stated)	-6%	.	.
Cc1ccc(S(=O)(=O)N(C)C)cc1NC(=O)COC(=O)CNC(=O)c1cccs1	-16%	-6%	?
COc1ccc(N2CCN(C(=O)CCc3nnc4ccc(N5CCCC5)nn34)CC2)cc1	85%	-13%	-1%
Cc1cnc(C(=O)OCc2ccc(Br)cc2F)cn1	-10%	-13%	5%
COCCNC(=O)c1ccc(CS(=O)(=O)c2ccc(OC)cc2)o1	-13%	-32%	1%
CCOC(=O)C1=C(O)/C(=C\c2cccc(OC)c2)N=C1C	-5%	1%	-3%
COc1ccc(C(=O)N2CC(=O)Nc3ccc(F)cc3C2c2ccccc2)cc1 (configuration not stated)	-8%	5%	2%
O=C(Nc1ccc(-c2cn3ccccc3n2)cc1)c1cccs1	28µM*	-30%	-7%
O=S(=O)(NCc1ccco1)c1ccc2c(c1)Cc1ccccc1-2	-29%	7.9µM*	7%
O=C(CSc1nnc(-c2ccco2)o1)Nc1c(F)cccc1F	-10%	-18%	12%

Source: PubChem (National Center for Advancing Translational Sciences (NCATS))
